The supplement of paper PMC6992640
Counter-ions that a name gives are not always drawn. ± gives the standard deviation of the averaged measurements.

Tests used:
Assay in all cases: cell viability (% of vehicle); higher = less cytotoxic
Details in all cases: 10 µM; 72 h
[1] = test system: HCI01 (cells of a triple-negative basal-like breast cancer xenograft)
[2] = test system: HCI03 (cells of an ER-positive luminal breast cancer xenograft)
[3] = test system: HCI09 (cells of a triple-negative luminal androgen receptor type breast cancer xenograft)
[4] = test system: HCI11 (cells of an ER-positive luminal breast cancer xenograft)
[5] = test system: HCI13 (cells of an ER-positive luminal breast cancer xenograft)
[6] = test system: HCI16 (cells of a triple-negative basal-like breast cancer xenograft)
[7] = test system: UCD52 (cells of a triple-negative basal-like breast cancer xenograft)
[8] = test system: WHIM2 (cells of a triple-negative basal-like breast cancer xenograft)
[9] = test system: WHIM30 (cells of a triple-negative basal-like breast cancer xenograft)
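Also: PDX cells carrying CMV promoter-driven luciferase, viability read as total photon flux per second by IVIS imaging following D-luciferin, vehicle control 0.1% DMSO.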

SMILES | cell viability [1] | cell viability [2] | cell viability [3] | cell viability [4] | cell viability [5] | cell viability [6] | cell viability [7] | cell viability [8] | cell viability [9]
Cc1ccc(=O)n(-c2ccccc2)c1 [Pirfenidone] | 92.4 ± 3 | 99.8 | 103 ± 26 | 89.4 | 106 ± 4.5 | 91.3 | 85.5 ± 5.1 | 97 ± 15 | 111 ± 11
CC1(C(=O)[O-])CCC2(C)CCC3(C)C(=CC(=O)C4C5(C)CCC(OC(=O)CCC(=O)[O-])C(C)(C)C5CCC43C)C2C1.[Na+].[Na+] (stereo unspecified) [Carbenoxolone disodium] | 84.3 ± 8 | 122 | 89.2 ± 4.5 | 103 | 129 ± 87 | 108 | 82.3 ± 1.7 | 108 ± 11 | 97.9 ± 2.5
CCCCC(C)(O)C/C=C/[C@H]1[C@H](O)CC(=O)[C@@H]1CCCCCCC(=O)OC (mixture of isomers) [Misoprostol] | 95 ± 25 | 120 | 107 ± 12 | 101 | 123 ± 9.4 | 112 | 96.6 ± 8.3 | 93.1 ± 9.9 | 107 ± 4.6
O=C(CS(=O)Cc1ccco1)NCC=CCOc1cc(CN2CCCCC2)ccn1 (stereo unspecified) [Lafutidine] | 137 ± 32 | 136 | 107 ± 3.1 | 108 | 190 ± 46 | 119 | 89.1 ± 3.8 | 88.6 ± 19 | 114 ± 2
CC(C)(C)c1cc(C(C)(C)C)c(NC(=O)c2c[nH]c3ccccc3c2=O)cc1O [Ivacaftor (VX-770)] | 41.4 ± 24 | 83.8 | 18.7 ± 3.1 | 139 | 29.5 ± 4.1 | 121 | 97.2 ± 20 | 34.4 ± 0.58 | 200 ± 19
CCCCNc1ccc(C(=O)OCCN(C)C)cc1.Cl [Tetracaine HCl] | 130 ± 19 | 134 | 105 ± 25 | 121 | 122 ± 19 | 99 | 90.7 ± 13 | 92.2 ± 17 | 103.43 ± 0.084
CCOC(=O)CCC(=O)OC1C(OC2C(C)C(OC3CC(C)(OC)C(O)C(C)O3)C(C)C(=O)OC(CC)C(C)(O)C(O)C(C)C(=O)C(C)CC2(C)O)OC(C)CC1N(C)C (stereo unspecified) [Erythromycin Ethylsuccinate] | 105 ± 5.4 | 97.5 | 97.4 ± 21 | 96.1 | 69.6 ± 1.3 | 132 | 87.3 ± 4.6 | 105 ± 20 | 108 ± 16
CCNC1(C(N)=O)CCN(c2ncnc3c2nc(-c2ccccc2Cl)n3-c2ccc(Cl)cc2)CC1.Cl | 83 ± 14 | 86 | 39.3 ± 16 | 75 | 81 ± 13 | 92.1 | 63.4 ± 1.6 | 89.6 ± 5.2 | 109 ± 9.3
CC1C(NC(=O)C(=NOC(C)(C)C(=O)O)c2csc(N)n2)C(=O)N1S(=O)(=O)O (stereo unspecified) [Aztreonam] | 104 ± 4.2 | 113 | 96.5 ± 6.8 | 109 | 118 ± 15 | 114 | 95.9 ± 3 | 84.4 ± 8.5 | 123 ± 30
COc1ccc(C(=O)CC(=O)c2ccc(C(C)(C)C)cc2)cc1 [Avobenzone] | 74.2 ± 40 | 126 | 74.1 ± 8.4 | 83.5 | 76.7 ± 5.2 | 119 | 71 ± 1.6 | 106 ± 37 | 141 ± 12
CCOC(=O)NC1CCC2C(C1)CC1C(=O)OC(C)C1C2C=Cc1ccc(-c2cccc(F)c2)cn1 (stereo unspecified) [Vorapaxar] | 132 ± 37 | 121 | 90.5 ± 21 | 104 | 84.1 ± 22 | 108 | 76.4 ± 3.5 | 115 ± 27 | 72.6 ± 10
C#CC1(OC(C)=O)CCC2C3CCC4=CC(OC(C)=O)CCC4C3CCC21C (stereo unspecified) [Ethynodiol diacetate] | 136 ± 22 | 118 | 86.3 ± 5.5 | 73.4 | 142 ± 16 | 136 | 84.9 ± 5.6 | 107 ± 17 | 112 ± 16
CCCCC1C(=O)N(c2ccccc2)N(c2ccccc2)C1=O [Phenylbutazone] | 89.4 ± 24 | 129 | 86.7 ± 11 | 97.2 | 127.3 ± 0.28 | 120 | 88.9 ± 1.4 | 89 ± 23 | 119 ± 3.8
O=C(Nc1ccccc1)c1ccccc1O [Salicylanilide] | 165 ± 40 | 133 | 143 ± 34 | 111 | 98.3 ± 6.3 | 153 | 123 ± 4.3 | 160 ± 20 | –
Cl.NC1=NCC2c3ccccc3Cc3ccccc3N12 (stereo unspecified) [Epinastine HCl] | 102 ± 1.5 | 94.8 | 82.5 ± 4.8 | 95.5 | 79.4 ± 1.9 | 118 | 79 ± 1.4 | 96.5 ± 8.4 | 89.3 ± 7
Cc1nc2n(c(=O)c1CCN1CCC(c3noc4cc(F)ccc34)CC1)CCCC2 [Risperidone] | 133 ± 7.9 | 82.8 | 107 ± 61 | 105 | 118 ± 38 | 107 | 83.8 ± 11 | 86 ± 25 | 128 ± 15
CCC1OC(=O)C(C)C(OC2CC(C)(OC)C(O)C(C)O2)C(C)C(OC2OC(C)CC(N(C)C)C2O)C(C)(OC)CC(C)C(=O)C(C)C(O)C1(C)O (stereo unspecified) [Clarithromycin] | 112 ± 5.1 | 137 | 94.7 ± 19 | 116 | 125 ± 11 | 96.6 | 95.5 ± 8.8 | 104 ± 10 | 113 ± 22
Cc1nc(C(=O)NCC(=O)O)c(O)c2ccc(Oc3ccccc3)cc12 | 122 ± 2.7 | 189 | 88.7 ± 11 | 140 | 113 ± 4.4 | 88.2 | 107 ± 14 | 160 ± 8.2 | 116 ± 14
CC(C)(C)N.CCCC(NC(C)C(=O)N1C(C(=O)O)CC2CCCCC21)C(=O)OCC (stereo unspecified) [Perindopril Erbumine] | 84.9 ± 13 | 101 | 95.1 ± 11 | 93.5 | 129 ± 5.6 | 108 | 72.44 ± 0.41 | 98.2 ± 1.5 | 114 ± 28
S=c1nc[nH]c2nc[nH]c12 [Mercaptopurine (6-MP)] | 108 ± 4.9 | 104 | 116 ± 6 | 81.6 | 92.3 ± 12 | 74.9 | 91.6 ± 4.2 | 99.3 ± 24 | 118 ± 32
COC(=O)Nc1nc2cc(C(=O)c3ccccc3)ccc2[nH]1 [Mebendazole] | 134 ± 45 | 110 | 119 ± 45 | 68.6 | 88.9 ± 15 | 177 | 103.3 ± 0.22 | 92.6 ± 18 | 110.3 ± 0.28
CC(Cn1cnc2c(N)ncnc21)OCP(=O)(O)O (stereo unspecified) [Tenofovir] | 89.1 ± 9.4 | 123 | 103 ± 15 | 106 | 112 ± 11 | 116 | 90.6 ± 6.9 | 99.3 ± 14 | 121.3 ± 1.2
NC1CN(c2c(F)cc3c(=O)c(C(=O)O)cn(C4CC4F)c3c2Cl)CC12CC2.O (stereo unspecified) [Sitafloxacin Hydrate] | 83.3 ± 48 | 95.5 | 111 ± 13 | 90.5 | 116.6 ± 0.93 | 122 | 88.8 ± 9.9 | 95.6 ± 27 | 119 ± 4.7
CC(CCC(=O)O)C1CCC2C3C(O)CC4CC(O)CCC4(C)C3CC(O)C12C (stereo unspecified) [Cholic acid] | 96 ± 8.2 | 142 | 89.6 ± 7.1 | 87.2 | 109 ± 9.5 | 98.7 | 101.2 ± 0.7 | 96.7 ± 11 | 99.9 ± 11
CC(C)NCC(O)c1ccc(NS(C)(=O)=O)cc1.Cl (stereo unspecified) [Sotalol] | 120 ± 11 | 116 | 105 ± 37 | 103 | 103 ± 5.8 | 105 | 85.2 ± 2.1 | 101 ± 13 | 118 ± 17
COCCc1ccc(OCC(O)CNC(C)C)cc1.COCCc1ccc(OCC(O)CNC(C)C)cc1.O=C(O)C(O)C(O)C(=O)O (stereo unspecified) [Metoprolol Tartrate] | 126 ± 15 | 111 | 112 ± 13 | 95 | 81.4 ± 14 | 112 | 88.1 ± 13 | 94.4 ± 13 | 107 ± 2.7
CN1CCN(c2cc3c(cc2F)c(=O)c(C(=O)O)cn3-c2ccc(F)cc2)CC1 [Difloxacin HCl] | 60.2 ± 1 | 84.7 | 53.6 ± 2 | 190 | 115 ± 8.6 | 94.8 | 116 ± 9.9 | 71.6 ± 21 | 130 ± 23
NC(=O)c1ncn(C2OC(CO)C(O)C2O)c1O (stereo unspecified) [Mizoribine] | 82.4 ± 3.9 | 89.4 | 93.1 ± 30 | 88.8 | 90.05 ± 0.16 | 87.7 | 88.5 ± 5 | 97 ± 11 | 84.4 ± 3.9
